Screening results as filed in PubChem BioAssay.
Many of the other results were omitted from the sample, so hits are more common in it than they were.
ERK EGF inh: inhibitors of EGF-stimulated ERK signaling pathway | HEK293-V1b, EGF-stimulated phospho-ERK AlphaScreen | Potency, µM (series often up to 11.5 µM), for inactives: at the highest dose activity change, negative = inhibition, actives largely listed as inhibitors | actives 0.41% (n = 130,000) | AID 1454;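 also: potency is read from the fitted curve at half-maximal effect; plate controls were stimulated vehicle wells for no effect and unstimulated vehicle basal for full effect; nearly all actives have a fitted effect of over 55% in size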
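Stably V1b-transfected HEK293 cells; 30 min compound, then EGF 25 nM final for 5 min at 37C; 10 min lysis; phospho-ERK by AlphaScreen after 5 hr beads at room temperature.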
ERK pERK EGF: reduces EGF-stimulated ERK phosphorylation in HEK293 cells; shares compounds with ERK EGF inh; HEK293 EGF-stimulated ERK phosphorylation, AlphaScreen; Potency, µM (highest dose often 57.5 µM), for the others: at the top dose activity change, negative = inhibition, usual class: inhibitors; actives 60% (n = 60); AID 1725
c-Raf inh: c-Raf inhibition, ERK pathway follow-up; activity change, negative = inhibition, % at 76.9 µM; AID 1728; c-Raf kinase inhibition, homogeneous biochemical assay; shares compounds with ERK EGF inh; 70 tested, under 10 active
MEK1 kinase inh: blocks human MEK1 kinase activity in ERK pathway follow-up | shares compounds with ERK EGF inh | homogeneous MEK kinase activity assay, ERK pathway | Potency, µM (highest dose often 76.9 µM), without a hit: at the highest dose activity change, negative = inhibition, usual class: inhibitors | 70 tested, under 10 active
Active calls of the source: *; ? = inconclusive; ! = not confirmed by another sample; [ ] = dose if it differs, or a comment. Calls follow the shape of the dose curve; as a rule, active = well fitted curve in the direction sought with a large enough effect; inconclusive = small, poorly fitted or top-dose-only effect, or another doubt; inactive = no such curve, though single readings can be large; an effect the other way counts as inactive or inconclusive.

SMILES	ERK EGF inh	others
CCCOc1ccc2[nH]cc(C3=CCNCC3)c2n1	-8.4%
CC[C@@H]1CN2CCc3cc(OC)c(OC)cc3[C@H]2C[C@@H]1C[C@@H]1NCCc2cc(O)c(OC)cc21	2.0%[25.7 µM]
O=C1NC(=O)C(=Cc2csc3ccccc23)C(=O)N1	-7.4%[57.5 µM]
O=C1NC(=O)C(=Cc2coc3ccccc3c2=O)C(=O)N1	-9.9%
CCCCC/C=C\C/C=C\C/C=C\CCCCC(=O)NCCc1ccc(O)c(O)c1	-3.5%
Oc1ccc2c3c1O[C@H]1c4[nH]c5ccccc5c4C[C@@]4(O)C(C2)N(CC2CC2)CCC314 (stereo partly specified)	15.6%
O=C1NC(=O)C(=Cc2ccccc2Oc2ccc(F)cc2)C(=O)N1	3.98µM*	ERK pERK EGF=2.2%;c-Raf inh=-7.8;MEK1 kinase inh=?
C[C@H]1C[C@H](C)C(=O)[C@@H]([C@H](O)CC2CC(=O)NC(=O)C2)C1	-1.7%
CC1=CC(=O)c2c(O)cccc2C1=O	5.62µM*!	ERK pERK EGF=7.08µM*;c-Raf inh=?;MEK1 kinase inh=?
COP(=S)(OC)Oc1ccc([N+](=O)[O-])cc1	19.2%
CCCN(CCC)[C@@H]1CCc2c(OC)cccc2[C@@H]1C	0.6%
